# Compound activity: PubChem, The Scripps Research Institute Molecular Screening Center
# Compounds with a hit are over-represented: about 4.8% of the library has one in this group of screens.
# hgDAF-12 ag: activates the H. glycines DAF-12 receptor ligand-binding domain; HEK293 GAL4-hgDAF12 UAS-luciferase reporter, agonist luminescence; normalized to butyrate control; activation, % at 6.8 µM; 370,000 compounds, 1.8% hits; AID 687014;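 active means activation above a cutoff set at the mean of all screened compounds plus 3 SD, cut at about 10% in these data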;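 further: 0% = DMSO wells and 100% = sodium butyrate wells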
# DAX1 inh-1: blocks DAX1 repression of SF-1 activated StAR promoter | inhibition, % at 6.8 µM | HEK293T StAR-luciferase reporter, SF-1/DAX-1 repression relief | 370,000 compounds, 1.1% hits;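 active means inhibition above the mean over all tested compounds plus 3 SD, cut at about 3.6% in these data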;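 further: 0% = DAX-1 cells with DMSO and 100% = cells lacking DAX-1 with DMSO; higher inhibition means more luminescence from relief of DAX-1 repression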
# ssDAF12 agonist: activates DAF-12 receptor from parasite S. stercoralis. 370,000 compounds, 1% hits. HEK293 ssDAF-12/GRIP1 lit1-tk-luc reporter, luminescence; % of 3 µM dafachronic acid response. activation, % at 6.8 µM. AID 652126;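 active means activation above the mean over all tested compounds plus 3 SD, cut at about 0.9% in these data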;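 further: 0% = DMSO-only wells and 100% = 3 µM delta7-dafachronic acid wells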
# SMARCA2 activ: increases SMARCA2 function in MMTV reporter cells; 370,000 compounds, 1% hits; activation, % at 9.1 µM; MG213 cells, MMTV-luciferase reporter, dexamethasone, overnight; in the data active means activation above about 7.8%;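 further: 0% = vehicle wells and 100% = reference activator wells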
# hcDAF12 agonist: activates DAF-12 receptor from parasite H. contortus; activation, % at 6.8 µM; 370,000 compounds, 1.4% hits; AID 652067; HEK293 hcDAF-12 lit1-tk-luc reporter, luminescence; 0% DMSO, 100% Δ7-dafachronic acid;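 active means activation above the mean of all tested compounds plus 3 SD, cut at about 5.5% in these data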;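 further: 100% = response to 3 µM Δ7-dafachronic acid high control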
# DAX1 inh-2: NR0B1 (DAX1) inhibition; P51843; HEK293 Gal4-DAX1 luciferase reporter, luminescence; inhibition, % at 6.75 µM; 340,000 compounds, 0.99% hits; AID 504766;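 active means inhibition above the mean over all tested compounds plus 3 SD, cut at about 4.2% in these data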;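 further: 0% = DAX1-transfected cells with DMSO and 100% = empty-vector control cells with DMSO; inhibition shows as a rise in luminescence from relieved DAX1 repression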
# Target sequence (P51843 207-470 limits assumed): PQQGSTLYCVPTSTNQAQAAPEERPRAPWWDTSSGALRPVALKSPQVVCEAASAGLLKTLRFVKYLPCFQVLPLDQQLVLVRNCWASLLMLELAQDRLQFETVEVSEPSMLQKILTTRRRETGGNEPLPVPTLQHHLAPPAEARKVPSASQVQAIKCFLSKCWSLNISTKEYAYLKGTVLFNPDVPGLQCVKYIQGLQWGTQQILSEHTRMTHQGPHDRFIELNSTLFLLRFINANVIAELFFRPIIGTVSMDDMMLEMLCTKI
# Numbers without * were called inactive; . = no result shown.
SMILES,hgDAF-12 ag,DAX1 inh-1,ssDAF12 agonist,SMARCA2 activ,hcDAF12 agonist,DAX1 inh-2
CC(=O)Nc1ccc(-c2cn3ccsc3n2)cc1,12*,1,0,4,2,0
COC1C(O)C(O)C(O)C(O)C1O (centres undefined),0,0,-1,-3,0,4.9*
COc1ccc(OC)c(NC(=O)Cn2cc(C=O)c3ccccc32)c1,-5,-1,-1,-5,0,0
COc1cccc(-c2noc(-c3ccoc3C)n2)c1,12*,3,1,5,2,3
Cc1ccc(-c2nc3c4ccccc4ccn3c2Cc2ccsc2)cc1,9,0,1.4*,1,4,.
C=CCn1c(Br)nc2c1c(=O)[nH]c(=O)n2C,2,0,-1,-1,-1,2
CCc1ccc(S(=O)(=O)Nc2cc(SCC(=O)O)c(O)c3ccccc23)cc1,-1,-2,0,-2,2,-1
Cc1ccn2c(Nc3ccc4c(c3)OCO4)c(-c3ccccn3)nc2c1,0,1,-1,1,6.0*,-2
C/C(=N/NC(=O)c1ccccc1)C(=O)O,-1,1,-1,-1,1,0
CC1(C)C=Cc2c(ccc3c2OC[C@H](c2ccc(O)cc2O)C3)O1,3,0,-1,5,1,2
COc1cccc(OCc2cc(C(=O)N3CCNC(=O)C3Cc3ccccc3)no2)c1 (centres undefined),6,4.2*,-1,2,-1,1
CC(=O)c1c(C(=O)O)c2ccccc2[nH]c1=O,-1,0,-1,-4,0,4.8*
COc1ccc([N+](=O)[O-])cc1N(CC(O)CN1C(=O)NC(C)(C)C1=O)S(=O)(=O)c1ccccc1 (centres undefined),-1,0,-1,-1,0,-2
O=C(c1ccco1)N1CCN(C(=O)c2ccco2)CC1,0,1,-1,-3,-2,.
Cn1c(-c2ccc(Br)o2)nc2cc(Br)ccc21,2,1,-1,3,1,4.5*
O=C(CNC(=O)c1ccc(Br)cc1)c1ccccc1,13*,3,0,4,4,1
COc1ccc(/C=C2\SC(N)=NC2=O)cc1,5,-1,-1,0,-1,4.9*
CCc1ccc2oc(-c3ccc(OC)cc3)cc(=Nc3cccc(C(=O)O)c3)c2c1,13*,3,0,0,6.5*,-1
Cc1ccccc1CN1CCc2cc([N+](=O)[O-])ccc21,0,-1,-2,-5,-1,-1
COc1cc(NC(=O)c2ccccc2Cl)c(OC)cc1NC(=O)CN1CCCCC1,-3,0,-1,7.8*,-1,0
COc1cccc(-n2c(Cc3cc(=O)[nH]c(=O)[nH]3)nnc2SCC(=O)N2CCCC2)c1,0,0,-2,1,0,-1
CCN(CC)c1ccc(/C=N/NC(=O)c2ccc3c(c2)OCCO3)cc1,3,0,-1,3,0,0
CCc1ccccc1N(C(=O)Cn1nnc2ccccc21)C(C(=O)NCCOC)c1ccco1 (centres undefined),-4,-1,-1,-3,-1,1
CC(C)c1ccc(NC(=O)Nc2cc3sccc3n2C)cc1,3,0,1,1,6.0*,0
O=S(=O)(Cc1cc(-c2ccccc2Cl)no1)c1ccccc1,6,2,-1,3,2,2
COc1ccc(-c2cc(C(=O)NCC3CCCO3)c3cc(C)ccc3n2)cc1 (centres undefined),7,1,-1,3,-1,-1
Cc1cc(-c2sccc2Br)nc(-n2cccc2)n1,3,0,0,-2,5,0
COC(=O)/C(=C/c1c[nH]c2ccccc12)NC(C)=O,-3,0,-1,1,1,0
